According to PubChem BioAssay AID1159580 (chemical genetic matrix, 2015):
About 2,000 (36%) of roughly 5,500 compounds were called active. About 18% were inconclusive and are not listed. No stated cut-off is given here; in the data, active means normalized growth mostly below about 0.91 (no sharp cut-off); inconclusive means no clear call, values can overlap the other calls; inactive means mostly above about 0.92. The list shows a part of the results. Where a SMILES comes first, the peptide text is derived from it. [ ]: non-standard residue; d: D form. Orn = NCCC[CH](N)C(=O)O

Experiment: chemical genetic growth profiling, strain panel (AID 1159580);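 further: tested at 20 µM; growth read once vehicle control cultures reached saturation at 30 °C; 1 = growth at the plate median or of vehicle wells; lower values mean less growth of the strain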
Conditions: growth OD

Measured: normalized growth

CC(C)CC1NC(=O)C(CCCN)NC(=O)C(C(C)C)NC(=O)C2CCCN2C(=O)C(Cc2ccccc2)NC(=O)C(CC(C)C)NC(=O)C(CCCN)NC(=O)C(C(C)C)NC(=O)C2CCCN2C(=O)C(Cc2ccccc2)NC1=O (stereo unspecified) (cyclo(FPV[Orn]LFPV[Orn]L); configuration not given here)
inactive: S. cerevisiae deletion strains, locus YKL160W, strain elf1, active compounds read low 1.02 | S. cerevisiae deletion strains, locus YKL190W, strain CNB1, active compounds read low 1.02 | S. cerevisiae deletion strains, locus YKR026C, strain gcn3, active compounds read low 1.04 | S. cerevisiae deletion strains, locus YKR091W, strain srl3, active compounds read low 1.02 | S. cerevisiae deletion strains, locus YLL001W, strain dnm1, active compounds read low 1.03 | S. cerevisiae deletion strains, locus YLL026W, active compounds read low 1.02 | S. cerevisiae deletion strains, locus YLL041C, strain sdh2, active compounds read low 1.02 | S. cerevisiae deletion strains, locus YLR027C, strain aat2, active compounds read low 1.01 | S. cerevisiae deletion strains, locus YLR058C, strain SHM2, active compounds read low 1 | S. cerevisiae deletion strains, locus YLR102C, strain apc9, active compounds read low 1.01 | S. cerevisiae deletion strains, locus YLR113W, strain HOG1, active compounds read low 0.971 | S. cerevisiae deletion strains, locus YLR221C, strain rsa3, active compounds read low 1.04 | S. cerevisiae deletion strains, locus YLR258W, strain gsy2, active compounds read low 1.04 | S. cerevisiae deletion strains, locus YLR268W, strain sec22, active compounds read low 0.989 | S. cerevisiae deletion strains, locus YLR320W, strain mms22, active compounds read low 1.02 | S. cerevisiae deletion strains, locus YLR330W, strain CHS5, active compounds read low 1.01 | S. cerevisiae deletion strains, locus YLR342W, strain FKS1 (second series), active compounds read low 0.857 | S. cerevisiae deletion strains, locus YLR342W, strain FKS1, active compounds read low 1.02 | S. cerevisiae deletion strains, locus YLR357W, strain rsc2, active compounds read low 0.968 | S. cerevisiae deletion strains, locus YLR370C, strain arc18, active compounds read low 0.927 | S. cerevisiae deletion strains, locus YLR371W, strain rom2, active compounds read low 1.01 | S. cerevisiae deletion strains, locus YLR384C, strain iki3, active compounds read low 1.03 | S. cerevisiae deletion strains, locus YLR418C, strain cdc73, active compounds read low 0.932 | S. cerevisiae deletion strains, locus YML016C, strain PPZ1, active compounds read low 1.01 | S. cerevisiae deletion strains, locus YML032C, strain rad52, active compounds read low 0.989 | S. cerevisiae deletion strains, locus YML120C, strain ndi1, active compounds read low 1.02 | S. cerevisiae deletion strains, locus YML124C, strain tub3, active compounds read low 1 | S. cerevisiae deletion strains, locus YMR058W, strain fet3, active compounds read low 1.03 | S. cerevisiae deletion strains, locus YMR078C, strain ctf18, active compounds read low 1.01 | S. cerevisiae deletion strains, locus YMR125W, strain sto1, active compounds read low 0.999 | S. cerevisiae deletion strains, locus YMR129W, active compounds read low 1.02 | S. cerevisiae deletion strains, locus YMR205C, strain PFK2, active compounds read low 1.02 | S. cerevisiae deletion strains, locus YMR223W, strain ubp8, active compounds read low 0.978 | S. cerevisiae deletion strains, locus YMR263W, strain SAP30, active compounds read low 1 | S. cerevisiae deletion strains, locus YMR307W, strain GAS1, active compounds read low 0.833 | S. cerevisiae deletion strains, locus YNL067W, strain RPL9B, active compounds read low 0.994 | S. cerevisiae deletion strains, locus YNL071W, strain lat1, active compounds read low 1.03 | S. cerevisiae deletion strains, locus YNL128W, strain TEP1, active compounds read low 1.03 | S. cerevisiae deletion strains, locus YNL153C, strain GIM3, active compounds read low 1 | S. cerevisiae deletion strains, locus YNL183C, strain NPR1, active compounds read low 0.948 | S. cerevisiae deletion strains, locus YNL209W, strain ssb2, active compounds read low 1.01 | S. cerevisiae deletion strains, locus YNL233W, strain BNI4, active compounds read low 0.982 | S. cerevisiae deletion strains, locus YNL248C, strain rpa49, active compounds read low 1.03 | S. cerevisiae deletion strains, locus YNL250W, strain rad50, active compounds read low 0.998 | S. cerevisiae deletion strains, locus YNL271C, strain bni1, active compounds read low 0.995 | S. cerevisiae deletion strains, locus YNL298W, strain CLA4, active compounds read low 0.967 | S. cerevisiae deletion strains, locus YNL307C, strain MCK1, active compounds read low 0.991 | S. cerevisiae deletion strains, locus YNL322C, strain KRE1 (second series), active compounds read low 1.06 | S. cerevisiae deletion strains, locus YNL322C, strain KRE1, active compounds read low 1.01 | S. cerevisiae deletion strains, locus YNR049C, strain mso1, active compounds read low 1.04 | S. cerevisiae deletion strains, locus YNR052C, strain pop2, active compounds read low 0.984 | S. cerevisiae deletion strains, locus YOL012C, strain htz1 0.807 | S. cerevisiae deletion strains, locus YOL147C, strain pex11, active compounds read low 1.01 | S. cerevisiae deletion strains, locus YOR001W, strain rrp6, active compounds read low 1 | S. cerevisiae deletion strains, locus YOR061W, strain CKA2, active compounds read low 1 | S. cerevisiae deletion strains, locus YOR069W, strain VPS5, active compounds read low 1 | S. cerevisiae deletion strains, locus YOR070C, strain gyp1, active compounds read low 1.03 | S. cerevisiae deletion strains, locus YOR080W, strain dia2, active compounds read low 1.05 | S. cerevisiae deletion strains, locus YOR083W, strain WHI5, active compounds read low 1.01 | S. cerevisiae deletion strains, locus YOR106W, strain vam3, active compounds read low 1.01 | S. cerevisiae deletion strains, locus YOR136W, strain idh2, active compounds read low 1 | S. cerevisiae deletion strains, locus YOR144C, strain elg1, active compounds read low 1 | S. cerevisiae deletion strains, locus YOR184W, strain ser1, active compounds read low 0.987 | S. cerevisiae deletion strains, locus YOR231W, strain MKK1, active compounds read low 0.983 | S. cerevisiae deletion strains, locus YOR265W, strain rbl2, active compounds read low 1.03 | S. cerevisiae deletion strains, locus YOR290C, strain snf2, active compounds read low 0.973 | S. cerevisiae deletion strains, locus YOR316C, strain cot1, active compounds read low 1.01 | S. cerevisiae deletion strains, locus YPL055C, strain LGE1, active compounds read low 0.985 | S. cerevisiae deletion strains, locus YPL078C, strain atp4, active compounds read low 1.02 | S. cerevisiae deletion strains, locus YPL106C, strain sse1, active compounds read low 0.995 | S. cerevisiae deletion strains, locus YPL240C, strain hsp82, active compounds read low 1.03 | S. cerevisiae deletion strains, locus YPL241C, strain CIN2, active compounds read low 1.01 | S. cerevisiae deletion strains, locus YPL256C, strain CLN2, active compounds read low 0.97 | S. cerevisiae deletion strains, locus YPR119W, strain clb2, active compounds read low 1 | S. cerevisiae deletion strains, locus YPR141C, strain kar3, active compounds read low 0.997 | S. cerevisiae deletion strains, locus YPR163C, strain tif3, active compounds read low 0.953 | S. cerevisiae deletion strains, locus YPR167C, strain met16, active compounds read low 1.01 | S. cerevisiae deletion strains, strain wtn01, active compounds read low 0.988 | S. cerevisiae strains, strain wild type, active compounds read low 1.04
active: S. cerevisiae deletion strains, locus YKL009W, strain mrt4, active compounds read low 1.4 [resistant] | S. cerevisiae deletion strains, locus YKL068W, active compounds read low 1.25 [resistant] | S. cerevisiae deletion strains, locus YKL085W, strain MDH1 (second series), active compounds read low 1.11 [resistant] | S. cerevisiae deletion strains, locus YKL085W, strain MDH1, active compounds read low 1.11 [resistant] | S. cerevisiae deletion strains, locus YKR001C, strain vps1, active compounds read low 0.236 | S. cerevisiae deletion strains, locus YLR039C, strain RIC1, active compounds read low 0.328 | S. cerevisiae deletion strains, locus YLR262C, strain YPT6 (second series), active compounds read low 0.293 | S. cerevisiae deletion strains, locus YLR262C, strain YPT6, active compounds read low 0.285 | S. cerevisiae deletion strains, locus YMR231W, strain pep5, active compounds read low 0.324 | S. cerevisiae deletion strains, locus YOL006C, strain TOP1, active compounds read low 0.122 | S. cerevisiae deletion strains, locus YOR270C, strain vph1, active compounds read low 0.468 | S. cerevisiae deletion strains, locus YPL051W, strain arl3, active compounds read low 0.7
